# Measurements: PubChem BioAssay AID2129 (The Scripps Research Institute Molecular Screening Center, 2009)
# Out of some 320,000 compounds screened, about 2,200 (0.69%) were called active. The list comes from a sample in which actives are over-represented; it also holds similar structures and randomly drawn compounds. Values without a mark were called inactive.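 Rule for the calls: active = inhibition above the mean of all tested compounds plus 3 SD, cutoff set per campaign (cut at about 30% in these data); inactive = the rest.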
# Target: Bcl-2-like protein 1 (Homo sapiens) (UniProt Q07817)
# Sequence (Q07817 whole entry, looked up): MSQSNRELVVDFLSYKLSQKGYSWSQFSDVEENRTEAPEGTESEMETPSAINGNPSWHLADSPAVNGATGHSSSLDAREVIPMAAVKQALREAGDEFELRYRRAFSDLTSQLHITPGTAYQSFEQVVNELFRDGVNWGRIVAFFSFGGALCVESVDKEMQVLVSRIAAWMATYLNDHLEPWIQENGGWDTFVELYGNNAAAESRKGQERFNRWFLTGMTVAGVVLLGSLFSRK
# Assay: inhibitors of human Bcl-xL, primary screen, biochemical, fluorescence polarization, HTS (AID 2129);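 note: 0% = DMSO wells and 100% = unlabeled Bim-BH3 peptide competitor; inhibitors lower millipolarization by displacing the labeled peptide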
# Settings: GST-Bcl-xL / FITC-Bim BH3 peptide fluorescence polarization; at 10.9 µM; stronger effect = higher value
row,SMILES,inhibition
1,COC(=O)C[n+]1cccc2ccccc21,173% (active)
2,COc1cc(/C=C/C2=CC(C)(C)NC(=S)N2)cc(OC)c1OC,-3.53%
3,Cn1c(C(=O)N2CCCC(C(=O)NCc3ccccc3)C2)cc2sccc21 (stereo not drawn),3.21%
4,Cc1cccn2c(=O)c3cc(C#N)c(=O)n(CCCN4CCOCC4)c3nc12,28.5%
5,C=CCN1C=C2C(=O)C(C)(OC(=O)CCc3ccccc3)C(=O)C=C2C=C1c1ccc(C#N)cc1 (stereo not drawn),26.4%
6,CCC1CCCCN1C(=O)CSc1nc2c(c(=O)n1C)SC(C)C2 (stereo not drawn),2.98%
7,O=C(C1=C(O)C(=O)N(Cc2ccccc2)C1c1ccco1)c1ccco1 (stereo not drawn),7.06%
8,CC1(OC(=O)CCc2ccccc2)C(=O)C=C2C=C(c3ccc(C#N)cc3)N(CCc3ccccn3)C=C2C1=O (stereo not drawn),25.8%
9,COc1cccc(COc2ccc(N(C)S(=O)(=O)c3ccccc3)cc2)c1,-4.97%
10,CCn1c2c(c3ccc(OC)cc31)CCCC2=O,5.26%
11,O=S(=O)(c1ccc(SCc2ccccc2)nc1)N1CCCCCC1,5.07%
12,O=C(COC(=O)c1ccccc1C(=O)N1CCN(c2ccccc2)CC1)NCc1ccccc1,56.5% (active)
13,Cc1cc([N+](=O)[O-])ccc1NCc1cccc([N+](=O)[O-])c1,3.28%
14,CCCn1c(C2CCCN2c2nc(-c3ccc(OC)cc3)cs2)nc2ccccc21 (stereo not drawn),7.05%
15,O=c1[nH]n2c(-c3ccccc3)nc(O)c2c2ccccc12,-0.91%
16,O=[N+]([O-])c1ccc(N2CCNCC2)cc1NCc1cccnc1,-23.7%
17,CC(C)c1ccc(N2CC(C(=O)Nc3nccs3)CC2=O)cc1 (stereo not drawn),-0.59%
18,COc1c(O)ccc2c1CN1CCc3cc4c(cc3C1C2)OCO4 (stereo not drawn),33.7% (active)
19,O=C(NCCCc1ccccc1)C(=O)c1c[nH]c2ccccc12,4.6%
20,COC(=O)CCCC1=CC2=CC(=O)C(C)(OC(=O)c3cccs3)C(=O)C2=CN1c1cccc(C#N)c1 (stereo not drawn),35.7% (active)
21,Cc1ccc([N+](=O)[O-])c(OCCCNCC(C)O)c1 (stereo not drawn),8.16%
22,Cc1c(CCO)c(=O)n(-c2ccccc2)n1S(=O)(=O)c1ccc(F)cc1,9.16%
23,Cc1sc(NC(=O)c2ccc3ncsc3c2)c(C(N)=O)c1C,4.75%
24,NC(=O)c1nsc(C(=O)N(CC(=O)NCc2ccc(F)cc2)Cc2ccco2)c1N,1.4%

row,SMILES,inhibition
1,Cc1c(C(=O)NC(C)C2CC3CCC2C3)cccc1[N+](=O)[O-] (stereo not drawn),0.81%
2,COC(=O)CCCC1=CC2=CC(=O)C(C)(OC(=O)c3cccs3)C(=O)C2=CN1CC(C)C (stereo not drawn),8.79%
3,COc1cc(C2/C(=C(\O)c3ccc4c(c3)CC(C)O4)C(=O)C(=O)N2Cc2ccco2)ccc1O (stereo not drawn),0.14%
4,CC(C)(C)c1ccc(C(CC(=O)O)NS(=O)(=O)Cc2ccccc2)cc1 (stereo not drawn),-2.32%
5,CCCCCCCC1(C)NC(=O)N(CC(=O)Nc2cc(C)on2)C1=O (stereo not drawn),3.89%
6,CCOCN(C(=O)Cn1c(C(C)O)nc2ccccc21)c1c(C)cccc1CC (stereo not drawn),6.75%
7,CCOC(=O)c1sc2nc(C)nc(SCC(N)=O)c2c1C,3.97%
8,Fc1ccc(CNc2nc3ccccc3n3nnnc23)cc1,49% (active)
9,Cc1oc2c(C)c3oc(=O)c(CC(=O)N[C@@H](CC(C)C)C(=O)N[C@@H](Cc4ccccc4)C(=O)O)c(C)c3cc2c1C,10.3%
10,O=c1[nH]c(=O)c2nc3ccccc3nc2[nH]1,33.4% (active)
11,CN(c1ccc(OCC(=O)O)cc1)S(=O)(=O)c1ccc2ccccc2c1,4.89%
12,Cn1nccc1/C=N\NC(=O)c1ccc(Cl)cc1,7.38%
13,COc1ccc(-c2nc(CS(=O)CC(=O)NCc3ccccn3)c(C)o2)cc1 (stereo not drawn),95.6% (active)
14,COC(=O)c1ccc(SCc2ccccc2)nc1,6.87%
15,CCCc1nc2scc(-c3ccc(C)cc3)c2c(=O)n1N,1.66%
16,Cc1ccc(C2(c3ccc(C)cc3)NC(=O)N(Cc3c(C)noc3C)C2=O)cc1,6.73%
17,Cc1cccn2c(=O)c3cc(C(=O)NCCN4CCOCC4)c(=N)n(Cc4cccnc4)c3nc12,48.6% (active)
18,Cc1ccc(SCC(=O)c2cc(C)c(OC(=S)N(C)C)c(C)c2)cc1,-0.01%
19,O=C(NCc1cc(C(F)(F)F)cc(C(F)(F)F)c1)C1CC(c2cccc(F)c2)=NO1 (stereo not drawn),1.88%
20,COc1ccc(S(=O)(=O)N(C)CC(=O)NCCCN2CCOCC2)cc1Cl,-0.96%
21,CCOC(=O)c1c(C)oc(C)c(C(=O)OCC)c1=O,2.36%
22,CC(C)(C)c1ccc(/C=C2\Oc3c(ccc(O)c3CN3CCN(CCO)CC3)C2=O)cc1,53.5% (active)
23,COc1ccc(C2=CC(c3cccc(OC)c3)n3nnnc3N2)cc1 (stereo not drawn),29.1%
24,CN(C)CCCCCN(C)Cc1cc2ccccc2o1,0.68%
